Screens deposited in PubChem BioAssay by National Center for Advancing Translational Sciences (NCATS).
AmpC inh no det – Promiscuous and Specific Inhibitors of AmpC Beta-Lactamase (assay without detergent) | Potency, µM (titrated, usually from 28.7 µM), for inactives: top-dose activity change, negative = inhibition | 1.8% of 71,000 active | P00811 | AmpC nitrocefin hydrolysis, absorbance 480 nm, no detergent; note: % of control where 0% means no effect
Target sequence (P00811 whole entry, looked up): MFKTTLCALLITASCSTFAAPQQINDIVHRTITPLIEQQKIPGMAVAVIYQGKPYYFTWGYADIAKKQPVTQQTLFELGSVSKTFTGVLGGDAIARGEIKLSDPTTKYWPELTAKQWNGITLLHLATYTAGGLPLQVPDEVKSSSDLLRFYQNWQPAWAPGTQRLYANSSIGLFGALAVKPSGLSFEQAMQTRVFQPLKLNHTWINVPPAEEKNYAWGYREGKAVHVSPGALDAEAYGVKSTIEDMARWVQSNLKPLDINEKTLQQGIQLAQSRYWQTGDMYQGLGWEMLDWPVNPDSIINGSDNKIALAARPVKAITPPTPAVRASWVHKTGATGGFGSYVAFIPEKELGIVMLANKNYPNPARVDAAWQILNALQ
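AmpC in 20 mM phosphate buffer pH 7.0 was preincubated 15 min at room temperature with compounds. Nitrocefin (800 uM stock) was then added and hydrolysis followed at 480 nm every 20 s for 4 min.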
SmPrx2 inh – Schistosoma Mansoni Peroxiredoxins (Prx2). S. mansoni Prx2 activity coupled to TGR/GSH (TGR is thioredoxin glutathione reductase), NADPH fluorescence loss, qHTS. AID 448, 2006. Potency, µM. Schistosoma mansoni peroxiredoxin 2 (Prx2). 0.07% of 65,000 active
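Activity is read as the drop in NADPH fluorescence (365/450 nm), recorded every 30 sec for 8 min after H2O2 addition. Prx2 is coupled to TGR-driven NADPH oxidation through glutathione, in phosphate buffer pH 7.4.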
Anthrax LT inh – qHTS Assay for Anthrax Lethal Toxin Internalization; AID 912, 2007; 0.67% of 70,000 active; Potency, µM (top dose mostly 40 µM), without a hit: at the top dose activity change, negative = inhibition, usual class: inhibitors; Cells, anthrax lethal toxin internalization, FRET ratio (460/530); note: % is set by controls: 0 for no effect and ±100 for the full control effect; nearly all actives have a fitted effect of over 50% in size
AmpC inh det – Promiscuous and Specific Inhibitors of AmpC Beta-Lactamase (assay with detergent) | P00811 | purified AmpC, nitrocefin hydrolysis with detergent | Potency, µM (highest dose often 28.7 µM), for the others: at the top dose activity change, negative = inhibition | 0.09% of 71,000 active; active = well fitted curve in the direction sought with a large enough effect; inconclusive = small, poorly fitted or top-dose-only effect; note: % is set by controls: 0 for no effect and ±100 for the full control effect
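E. coli AmpC (5.3 nM) in 20 mM phosphate pH 7.0 with 0.01% Triton X-100, preincubated 15 min RT with compound; nitrocefin (2 uL of 800 uM stock) hydrolysis followed by 480 nm absorbance every 20 s over 4 min.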
Starred values were filed as active, the others as inactive; u = inconclusive; x = no result given; ! = not confirmed by another sample; [ ] = another dose, or the depositor's remark. The list is not random: actives were taken first. Their share in the collection is about 2.6%. Unless noted, calls come from the whole dose curve. Potency is the fitted concentration of half-maximal effect.

SMILES	AmpC inh no det	SmPrx2 inh	Anthrax LT inh	AmpC inh det
COc1cccc(-n2c(Cc3cc(=O)[nH]c(=O)[nH]3)nnc2SCC(=O)N2CCCCC2)c1	3.98µM*[single pt active]	>57	-1.6%	11.9%
Nc1c2c(nc3ccccc13)CCCC2	-13.0%	>57	31.6µM*!	9.1%
C[C@@H]1CC[C@H]2C(=O)O[C@H](CN=[N+]=[N-])CN2[C@@H]1c1ccc(Br)cc1	x	x	2.8%[8 µM]	x
COc1ccc(C)cc1NC(=O)c1ccoc1C	2.3%	x	7.5%	1.6%
COc1ccc(Oc2ncc3nc(-c4cn(C)c5ccccc45)c(=O)n(C)c3n2)cc1	6.4%	>57	u	0.1%
COC(=O)[C@H]1C[C@@H]1[C@H](NS(=O)(=O)c1ccc(-c2ccccc2)cc1)c1ccccc1	9.8%	>57	-7.4%	-2.5%
COC(=O)c1cc(-c2ccc(OC)c(OC)c2)on1	10.2%	>57	-2.2%	0.1%
N#Cc1c(NC(=O)Cn2c(=O)oc3ccccc32)oc(-c2ccccc2)c1-c1ccccc1	12.6µM*	>57	10µM*	0.8%
CCc1cccc(OCC(=O)Nc2ccc(S(=O)(=O)Nc3onc(C)c3C)cc2)c1	3.98µM*[single pt active]	>57	-8.4%	12.1%
CO/N=C(/C)CCC(=O)OC[C@@H]1O[C@H](C#Cc2ccccc2)C=C[C@@H]1Oc1ccc(C)cc1	x	x	-12.4%[8 µM]	x
Cc1ccc(CNC(=O)C2CCCN(S(=O)(=O)c3cccnc3)C2)cc1 (centres undefined)	26.5%	>57	-8.7%	-2.7%
CC(C)COC(=O)c1ccccc1C(=O)OCC(C)C	-2.6%	x	u	1.3%
Cc1nn(Cc2nc(-c3cccs3)no2)c(C)c1Br	2.51µM*[single pt active]	>57	-18.2%	10.5%
O=C(NCCc1ccccc1)C1CCCN(S(=O)(=O)c2cccnc2)C1 (centres undefined)	2.7%	>57	-0.5%	-1.5%
COc1ncc2ncc(=O)n(C3CC3)c2n1	16.6%	>57	u	14.9%
Nc1nc2ccc(S(=O)(=O)c3ccc4nc(N)sc4c3)cc2s1	12.6µM*	>57	-5.2%	-4.9%
O=C(CN1CCN(c2ccc(F)cc2)CC1)Nc1nnc(-c2ccccc2)s1	15.8µM*[single pt active]	>57	1.2%	0.4%
c1ccc(-c2cccc(N3CC4(CCNCC4)C3)c2)cc1	69.6%	>57	-13.3%	-0.1%
Cc1ccc(S(=O)(=O)NCc2ccncc2)cc1	-7.5%	>57	-3.1%	-4.7%
COc1cccc(NC(=O)CSc2nc(N)cc(N)n2)c1	-2.8%	>57	12.5%	-7.2%
CCCc1nnc(NC(=O)NCCN2C(=O)C3C4C=CC(C4)C3C2=O)s1 (centres undefined)	3.98µM*[single pt active]	>57	2.2%	13.5%
Cc1cc(N2CCC(N(C)C3CCCC3)CC2)nc2cc(O)ccc12	27.0%	>57	3.16µM*	13.8%
COc1ccc(Oc2ncc3nc(-c4ccc(F)cc4)c(=O)n(CCC#N)c3n2)cc1	13.9%	>57	-28.2%	0.8%
COc1ccc(NC(=O)NCCCN2CCc3ccccc3C2)cc1	3.98µM*[single pt active]	>57	-9.4%	14.4%
CN[C@H]1[C@H]2[C@H]3CCN2C[C@@H]1O3	5.9%	>57	u	0.8%
SMILES	AmpC inh no det	SmPrx2 inh	Anthrax LT inh	AmpC inh det
CN(c1ccccc1)S(=O)(=O)c1ccc(C(=O)Nc2nnc(-c3ccc(F)cc3)o2)cc1	10µM*	>57	0.0%	-7.6%
COc1ccccc1S(=O)Cc1ccc(C(=O)NCc2ccccc2Cl)o1 (centres undefined)	3.98µM*[single pt active]	>57	u	12.2%
O=c1c(-c2ccc(Cl)cc2)nc2cnc(N3CCNCC3)nc2n1Cc1cccs1	67.7%	>57	u	-0.8%
C[C@@](N)(C(=O)O)c1ccc(P(=O)(O)O)cc1	47.5%	>57	-7.9%	-1.0%
N#CCCSC(=S)[C@H]1CCCC1=N	2.2%[5.75 µM]	>57	3.7%[8 µM]	-4.4%[5.75 µM]
CC(C)c1ccc2oc(-c3cc(N)ccc3O)nc2c1	-7.3%	x	12.6µM*	-2.2%
Cc1ccccc1NC(=O)c1ocnc1C	3.98µM*[single pt active]	>57	6.4%	12.6%
O=C(Cn1c(-c2ccccc2)noc1=O)Nc1ccc(N2CCCCCC2)cc1	12.6µM*	>57	u	-2.3%
Cc1c(N=C=O)cccc1N=C=O	44.0%	x	-8.1%	7.4%
Cc1ccc(O)c(C(=O)CC(=O)c2cccc(F)c2)c1	2.6%	x	u	-0.9%
Cc1ccccc1CSc1nnc(C)c(=O)[nH]1	3.98µM*[single pt active]	>57	-10.4%	12.4%
COc1ccc(-n2c(Cc3cc(=O)[nH]c(=O)[nH]3)nnc2SCC(=O)NC2CCCC2)cc1	3.98µM*[single pt active]	>57	3.9%	13.5%
N#CC1=C2SCN(c3ccccc3)CN2C(=O)CC1c1cccs1 (centres undefined)	-6.0%	>57	-12.8%	-4.7%
C=C1Cn2c(nnc2-c2ccc(Cl)cc2)S1	3.98µM*[single pt active]	>57	1.3%	11.5%
Cc1c(NC(=O)C(C)N2C(=O)C3C4C=CC(C4)C3C2=O)c(=O)n(-c2ccccc2)n1C (centres undefined)	-7.5%	>57	2.8%	8.1%
COc1ccccc1S(=O)(=O)Cc1ccc(C(=O)NCc2cccs2)o1	-2.5%	>57	x	-8.8%
COc1ccc(CCNC(=O)CSc2ncnc3c2oc2ccccc23)cc1OC	57.9%	>57	-15.4%	11.5%
CC(C)(C)NC(=O)C1CCCN(S(=O)(=O)c2cccc3cccnc23)C1 (centres undefined)	3.98µM*[single pt active]	>57	-6.3%	11.7%
CCOC(=O)C1CCN(C(=O)c2ccc(Cl)c(NC3=NC4CS(=O)(=O)CC4S3)c2)CC1 (centres undefined)	3.98µM*[single pt active]	>57	1.4%	11.8%
Cc1ccc(-n2nc(C)c3c(-c4cccs4)c(C#N)c(N)nc32)cc1	-9.9%	>57	u	2.6%
O=C(O)c1ccccc1-c1ccccc1C(=O)Nc1ccc2c(c1)Cc1ccccc1-2	-8.6%[5.75 µM]	>57	u	-0.7%[5.75 µM]
O=c1cc(-c2ccc(O)cc2)oc2cc(O)cc(O)c12	3.98µM*!	>57	-17.1%	5.9%
CS(=O)(=O)N1CCC[C@@]2(CCN(C(=O)Nc3cccc(F)c3)C2)C1	6.3%	>57	9.3%	0.2%
O=C1C2=C(Nc3ccccc3SC2c2ccco2)c2ccccc21 (centres undefined)	0.398µM*	x	u	6.7%
COC(=O)N[C@H](c1ccccc1)[C@@]1(C)C[C@@H]1[C@@H](C)C(=O)Nc1ccc2ccccc2c1	16.4%	>57	10µM*	-4.4%
O=C1Nc2ccccc2OC1CC(=O)N1CCOCC1 (centres undefined)	3.16µM*[single pt active]	>57	-5.1%	13.6%
